Bead autofluor = counter-screen for toxin protease inhibitors: compound fluorescence; compound autofluorescence counterscreen, microsphere flow cytometry; active compounds read high; actives 3.1% (n = 360,000); fluorescence intensity (concentration not given with the values); AID 624483; in the data active means fluorescence intensity above about 16000; inconclusive means no clear call, values can overlap the other calls
Anthrax LF prot = inhibitors of Bacillus anthracis lethal factor protease; P15917; AID 588501; multiplex microsphere protease cleavage assay, LF; actives 0.12% (n = 360,000); inhibition, % at 10 µM; further: plate controls were buffer without enzyme for full effect and enzyme alone for no effect
Target sequence (P15917 whole entry, looked up): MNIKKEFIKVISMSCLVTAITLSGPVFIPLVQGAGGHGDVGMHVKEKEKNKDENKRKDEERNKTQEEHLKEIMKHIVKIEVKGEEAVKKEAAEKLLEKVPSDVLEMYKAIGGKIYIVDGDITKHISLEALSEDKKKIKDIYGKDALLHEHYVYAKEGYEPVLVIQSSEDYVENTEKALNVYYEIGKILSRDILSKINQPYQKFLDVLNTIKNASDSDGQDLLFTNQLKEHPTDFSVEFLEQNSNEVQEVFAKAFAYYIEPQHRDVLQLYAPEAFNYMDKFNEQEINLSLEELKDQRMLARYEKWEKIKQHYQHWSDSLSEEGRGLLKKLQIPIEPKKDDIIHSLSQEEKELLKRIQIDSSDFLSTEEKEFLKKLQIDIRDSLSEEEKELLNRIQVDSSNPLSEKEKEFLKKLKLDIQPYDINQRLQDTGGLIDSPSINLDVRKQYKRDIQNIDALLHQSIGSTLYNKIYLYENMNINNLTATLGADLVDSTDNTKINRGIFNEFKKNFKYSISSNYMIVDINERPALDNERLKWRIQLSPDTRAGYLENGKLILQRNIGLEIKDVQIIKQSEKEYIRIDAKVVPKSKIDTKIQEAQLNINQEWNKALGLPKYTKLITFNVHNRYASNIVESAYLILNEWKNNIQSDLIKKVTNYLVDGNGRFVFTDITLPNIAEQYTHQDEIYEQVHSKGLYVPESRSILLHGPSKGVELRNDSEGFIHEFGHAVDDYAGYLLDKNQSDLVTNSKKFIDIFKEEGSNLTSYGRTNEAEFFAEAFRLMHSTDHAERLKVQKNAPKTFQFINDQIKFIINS
BoNT A protease = blocks Botulinum neurotoxin A light chain protease; inhibition, % at 10 µM; multiplex microsphere protease substrate cleavage, flow cytometry; actives 0.17% (n = 360,000); AID 588499; further: plate controls were buffer without enzyme for full effect and enzyme alone for no effect
BoNT F protease = blocks Botulinum neurotoxin F light chain protease; Multiplex microsphere protease cleavage assay, flow cytometry; inhibition, % at 10 µM; actives 0.22% (n = 360,000); in the data active means inhibition above about 35%, passing the limit was not always enough; inconclusive means no clear call, values can overlap the other calls; further: plate controls were buffer without enzyme for full effect and enzyme alone for no effect
* = called active by the depositor; ? = inconclusive. This is a sample that favours compounds with a hit; in the whole collection about 3.5% have one here. Unless noted, no stated cut-off is given here; in the data, active means inhibition above about 30%; inconclusive means no clear call, values can overlap the other calls; inactive means below that.

SMILES	Bead autofluor	Anthrax LF prot	BoNT A protease	BoNT F protease
O=C(Nc1ccc(Cl)cc1)c1csc(-c2ccncc2)n1	3893	-0.6	-0.6	1.7
C=CCOC(=O)C1=C(C)NC(C)=C(C(=O)OCC=C)C1/C=C/c1ccccc1	3810	-4.0	-0.5	-5.8
COc1ccc(N2C(=O)CSC2c2ccc3c(c2)OCO3)c(OC)c1 (configuration not stated)	4172	-4.2	-1.3	1.1
CCn1c(C)cc2c(c1=O)C(c1ccccc1)C(C(=O)OC)=C(N)O2 (configuration not stated)	23918*	-0.2	0.0	-1.0
COc1ccc(NS(=O)(=O)c2ccc3c(c2)CCC(=O)N3)c(OC)c1	16726*	1.5	-0.2	-1.2
CSc1nc(-c2ccc(Cl)cc2)nn1S(=O)(=O)c1ccccc1	4249	-6.4	0.1	-2.4
Cc1ccc(-n2c(Cc3ccccc3)n[nH]c2=S)cc1	22337*	0.0	1.5	4.4
CCOC(=O)C1=CCC(c2ccc(CC)cc2)N(S(=O)(=O)c2ccc(C)cc2)C1 (configuration not stated)	5574	4.4	-0.1	1.5
O=C(c1ccc2ccccc2c1)N1CCN(c2ccccc2)CC1	19676*	-0.7	?	-0.8
CC(C)(C)NC(=O)NC(=O)CN1CCN(S(=O)(=O)c2ccccc2)CC1	16805*	-10.2	-12.6	-58.1
COc1cccc(-c2nnc(-c3ccc(C(F)(F)F)cc3)o2)c1OC	9011	5.6	-0.6	10.8
FC(F)(F)c1cnc(/C=C/Nc2ccccc2Cl)c(Cl)c1	22771*	-1.4	1.8	1.9
N#Cc1c(NC(=O)c2ccccc2Cl)n(Cc2ccccc2)c2nc3ccccc3nc12	2894	9.0	31.3*	1.3
CCOc1ccc(N2C(=O)c3cccnc3C2=O)cc1	19193*	-2.6	2.8	2.6
CCOC(=O)N1CCN(c2cc(=O)n(-c3ccc(OCC)cc3)c(=O)[nH]2)CC1	22900*	-0.2	1.2	1.0
CCCNC(=O)c1cc2c(c(-c3cccc(-c4cc5ccccc5o4)c3)n1)[C@H](CCO)N(C(=O)NC(C)C)C2	6772	-1.2	-0.7	-2.3
O=C(NCc1ccc(Cl)cc1Cl)c1ccccn1	24310*	-0.3	-3.0	-2.7
CCOC(=O)C1CCCN(c2c(NCCN(CC)c3ccccc3)c(=O)c2=O)C1 (configuration not stated)	6011	-7.3	-0.6	4.3
COc1ccc(C(CNC(=O)c2cccc(S(=O)(=O)N3CCCC3)c2)N2CCCC2)cc1 (configuration not stated)	26904*	-3.6	-22.9	14.4
CC(=O)COc1ccc2c(C)c(C)c(=O)oc2c1	3591	-0.7	0.2	-14.2
COCCNc1cc(C)nc2c(-c3ccccc3OC)c(C)nn12	4463	-10.8	-1.0	-7.2
COc1cc(NC(=O)C2CCCO2)c(C(=O)O)cc1OC (configuration not stated)	21130*	2.3	-0.9	-5.0
CCCCn1nnnc1NCc1ccc(C)cc1	4277	-4.7	1.0	-36.6
CCCOc1ccc(F)cc1-c1cc(C(=O)NCc2cccc(Cl)c2)[nH]n1	2930	0.6	-0.5	1.2
CCOC(=O)c1sc(=S)n(-c2cc(F)ccc2F)c1N	24008*	-2.6	-1.4	-5.2
SMILES	Bead autofluor	Anthrax LF prot	BoNT A protease	BoNT F protease
CCOc1ccc(N2CC(=O)N(c3ccc(OCC)cc3)CC2=O)cc1	22131*	-1.3	1.2	2.5
COc1ccc(-c2cc(CNc3nc(NCc4ccccc4OC)nc4ccsc34)on2)cc1	3745	-2.6	-0.5	-6.4
O=C(CCCn1c(SCC(=O)NCC2CCCO2)nc2ccccc2c1=O)NCC1CCCO1 (configuration not stated)	20974*	-0.9	-1.6	-3.5
Cc1nn(CC(=O)Nc2ccc3c(c2)nc2n3CCOC2)c(=O)c2ccccc12	21862*	0.6	1.4	1.1
COc1cc(NC(=O)Nc2cccc(C(C)=O)c2)cc(OC)c1OC	21687*	-10.3	1.4	-0.9
COC(=O)c1cccc(NC(=O)CCN2C(=O)NC(C)(C)C2=O)c1	3681	-1.1	0.5	0.5
O=C1c2cccnc2C(O)N1Cc1ccc(F)cc1 (configuration not stated)	23014*	-4.7	0.2	0.8
O=C(NC(Cc1ccccc1)C(=O)O)c1ccc(S(=O)(=O)N2CCCCC2)cc1 (configuration not stated)	22876*	-8.6	1.3	3.9
CCCCCc1ccc(CC(=O)O)cc1	25330*	-6.0	?	-4.6
Cc1ccc(S(=O)(=O)N2CCCC2)cc1C(=O)NCc1ccccn1	3959	3.0	3.9	5.3
O=S(=O)(N/N=C1\CC(c2ccccc2)Oc2ccccc21)c1ccccc1 (configuration not stated)	3731	0.3	-1.0	-8.1
O=S(=O)(Nc1ccc(F)cc1)N1CCOCC1	3825	-2.7	-1.0	-6.1
CN(CC(=O)Nc1cccnc1)S(=O)(=O)c1cc(Cl)ccc1Cl	25881*	-3.1	?	-7.4
Cc1ccc(Cc2nnc3n(-c4ccccc4)nc(C(=O)c4ccccc4)n3c2=O)cc1	21560*	-1.2	-2.7	-5.4
CCc1nnc(NC(=O)CSc2nnc(-c3ccco3)n2CC)s1	22759*	1.5	-1.8	0.5
O=C(Cn1c(C(=O)NCCCN2CCOCC2)cc2sccc21)c1ccccc1	24194*	-1.6	-3.1	-1.9
COC(=O)NC1CSCC1OC(=O)c1ccc(Br)cc1 (configuration not stated)	22183*	-2.9	?	1.5
CNc1nc2c(c(=O)n(C)c(=O)n2C)n1Cc1ccccc1	21814*	-0.8	2.4	2.9
N#Cc1cccc(NC(=O)CSc2ccc3c4c(cccc24)C(=O)c2ccccc2-3)c1	7954	27.6	43.6*	43.2*
COCc1cc(C)nc(N2CCN(c3ccccc3)CC2)c1C#N	23159*	-0.7	-1.1	-1.1
Cc1ccc(C)c(NC(=S)NNC(=O)c2ccc(Br)o2)c1	21935*	-0.1	-4.8	-5.1
Cc1cc(C)c(C)c(S(=O)(=O)Nc2cccc(S(=O)(=O)Nc3ccccc3C(=O)O)c2)c1C	2894	3.2	-0.3	2.3
O=C(CC[C@H]1O[C@@H](n2cnc3c(NC(=O)c4ccccc4)ncnc32)[C@H](O)[C@@H]1O)NCC1CCCCC1	5686	-0.3	-0.6	4.0
CC(C)NC(=O)C1(C)CCN1C(=O)c1ccccc1 (configuration not stated)	3319	-7.0	-0.1	-1.9
Cc1c(C)c2cc(Cl)c(O)c(CN3CCCC(C)C3)c2oc1=O (configuration not stated)	22975*	-4.3	-0.4	1.6
SMILES	Bead autofluor	Anthrax LF prot	BoNT A protease	BoNT F protease
CN1C(=O)CC(c2ccco2)Sc2ccccc21 (configuration not stated)	21771*	1.2	-3.9	-3.0
COc1cccc(C(C)(O)c2nc(-c3cc(F)cc(F)c3)cs2)c1 (configuration not stated)	3681	-3.7	-0.1	1.4
CCc1cccc(C)c1NC(=O)C1CC(=O)N(C2CCCC2)C1 (configuration not stated)	6389	10.5	0.8	5.4
O=C(NCc1ccccc1)C(C(=O)c1ccc(F)cc1)n1ccccc1=O (configuration not stated)	4565	-1.3	-0.9	2.9
C#CC(C)OCC1CNC(=S)O1 (configuration not stated)	3388	0.3	-0.5	4.3
Cc1ccc(F)cc1NC(=O)C1CCCN(c2ncccn2)C1 (configuration not stated)	20027*	-2.3	-0.2	-1.5
